Data reported in PubChem BioAssay (NCATS).
Records with an inconclusive call do not appear. Activity calls are given as the source filed them. Unless noted, calls come from the whole dose curve. Bridge positions count the residues as written; N and C are the ends. Square brackets hold non-standard residues; d marks the D form. Peptide text beside a SMILES is read from it. hArg = N=C(N)NCCCC[C@H](N)C(=O)O; Mpa = O=C(O)CCS

What was measured:
[1] = qHTS for Inhibitors of the Functional Ribonucleoprotein Complex (vRNP) of Lassa (LASV) Arenavirus: LASV Primary Screen - GLuc reporter signal (AID 1347082; calls by dose curve; tested in HEK293 reporter line; note: nearly all actives have a fitted effect of over 60% in size)
[2] = qHTS for Inhibitors of the Functional Ribonucleoprotein Complex (vRNP) of Lassa (LASV) Arenavirus: Viability assay - alamar blue signal for LASV Primary Screen (AID 1347083; calls by dose curve; tested in HEK293 reporter line; note: nearly all actives have a fitted effect of over 80% in size)
[3] = qHTS for Inhibitors of the Functional Ribonucleoprotein Complex (vRNP) of Lymphocytic Choriomeningitis Arenaviruses (LCMV): Viability assay - alamar blue signal for LCMV Primary Screen (AID 1347085; calls by dose curve; tested in HEK293 reporter line; note: nearly all actives have a fitted effect of over 80% in size)
[4] = target: Nucleoprotein (Lymphocytic choriomeningitis virus (strain Armstrong)) (UniProt P09992); experiment: qHTS for Inhibitors of the Functional Ribonucleoprotein Complex (vRNP) of Lymphocytic Choriomeningitis Arenaviruses (LCMV): LCMV Primary Screen - GLuc reporter signal (AID 1347086); note: nearly all actives have a fitted effect of over 70% in size
Nucleoprotein (Lymphocytic choriomeningitis virus (strain Armstrong)), sequence (P09992 whole entry, looked up): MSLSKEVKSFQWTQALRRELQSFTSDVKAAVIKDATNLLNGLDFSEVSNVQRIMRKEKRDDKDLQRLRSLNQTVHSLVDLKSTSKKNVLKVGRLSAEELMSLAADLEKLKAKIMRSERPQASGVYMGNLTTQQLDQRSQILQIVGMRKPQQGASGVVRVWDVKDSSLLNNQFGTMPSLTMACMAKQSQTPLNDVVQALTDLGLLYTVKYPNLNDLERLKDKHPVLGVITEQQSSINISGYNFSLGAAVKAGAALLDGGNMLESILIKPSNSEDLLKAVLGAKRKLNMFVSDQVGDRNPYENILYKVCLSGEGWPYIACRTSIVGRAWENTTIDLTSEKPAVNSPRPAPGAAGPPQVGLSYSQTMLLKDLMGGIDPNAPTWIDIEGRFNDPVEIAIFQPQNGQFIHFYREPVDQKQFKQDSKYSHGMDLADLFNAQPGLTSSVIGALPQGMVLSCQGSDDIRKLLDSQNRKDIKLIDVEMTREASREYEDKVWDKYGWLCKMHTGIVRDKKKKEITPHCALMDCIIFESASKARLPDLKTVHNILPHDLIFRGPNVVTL
% is set by controls: 0 for no effect and ±100 for the full control effect.
Note: series mostly up to about 57 µM.

CN(C(=O)c1c(O)c2ccccc2n(C)c1=O)c1ccccc1
inactive: Potency [1] | Potency [2] | Potency [3] | Potency [4]

C=CCOc1ccccc1OCC(O)CNC(C)C (stereo not given)
inactive: Potency [1] | Potency [2] | Potency [3] | Potency [4]

CNC(=O)Oc1ccc2c(c1)[C@]1(C)CCN(C)[C@@H]1N2C
inactive: Potency [1] | Potency [2] | Potency [3] | Potency [4]

CCCCCC(=O)O[C@]1(C(C)=O)CC[C@H]2[C@@H]3CCC4=CC(=O)CC[C@]4(C)[C@H]3CC[C@@]21C
inactive: Potency [1] | Potency [2] | Potency [3] | Potency [4]

CC(=O)Nc1cccc(O)c1
inactive: Potency [1] | Potency [2] | Potency [3] | Potency [4]

CC1(C)[C@@H]2CC[C@@]1(C)C(=O)C2
inactive: Potency [1] | Potency [2] | Potency [3] | Potency [4]

CC(O)COc1ccccc1 (stereo not given)
inactive: Potency [1] | Potency [2] | Potency [3] | Potency [4]

CC(C)OC(=O)C(C(=O)OC(C)C)=C1SC=CS1
inactive: Potency [1] | Potency [2] | Potency [3] | Potency [4]

CN1CCCCC1CCN1c2ccccc2Sc2ccc(S(C)=O)cc21 (stereo not given)
inactive: Potency [1] | Potency [2] | Potency [3] | Potency [4]

CC(=O)Nc1ccc(OCCOCCOc2ccc(NC(C)=O)cc2)cc1
inactive: Potency [1] | Potency [2] | Potency [3] | Potency [4]

O=C(O)c1cn(C2CC2)c2cc(Cl)c(F)cc2c1=O
inactive: Potency [1] | Potency [2] | Potency [3] | Potency [4]

CN(C)CCOC(c1ccccc1)c1ccccc1
inactive: Potency [1] | Potency [2] | Potency [3] | Potency [4]

CCN(CC)C(=O)C1CN2CCc3cc(OC)c(OC)cc3C2CC1OC(C)=O (stereo not given)
inactive: Potency [1] | Potency [2] | Potency [3] | Potency [4]

CCOc1ccccc1C(N)=O
inactive: Potency [1] | Potency [2] | Potency [3] | Potency [4]

O=C1NCN(c2ccccc2)C12CCN(CCCC(c1ccc(F)cc1)c1ccc(F)cc1)CC2
inactive: Potency [1] | Potency [2] | Potency [3] | Potency [4]

N[C@@H](Cc1c[nH]c2ccc(O)cc12)C(=O)O
inactive: Potency [1] | Potency [2] | Potency [3] | Potency [4]

CCCCN=C(N)N=C(N)N
inactive: Potency [1] | Potency [2] | Potency [3] | Potency [4]

CNCCC(Oc1ccccc1OC)c1ccccc1 (stereo not given)
inactive: Potency [1] | Potency [2] | Potency [3] | Potency [4]

Cc1c(-c2ccccc2)oc2c(C(=O)OCCN3CCCCC3)cccc2c1=O
inactive: Potency [1] | Potency [2] | Potency [3] | Potency [4]

CCn1cc(C(=O)O)c(=O)c2cc(F)c(N3CCN(C)CC3)cc21
inactive: Potency [1] | Potency [2] | Potency [3] | Potency [4]

NC(=O)[C@@H]1CSSCCC(=O)N[C@@H](CCCCN=C(N)N)C(=O)NCC(=O)N[C@@H](CC(=O)O)C(=O)N[C@@H](Cc2c[nH]c3ccccc23)C(=O)N2CCC[C@H]2C(=O)N1 ([Mpa][hArg]GDWPC-NH2; disulfide 1-7)
inactive: Potency [1] | Potency [2] | Potency [3] | Potency [4]

CCCCC1C(=O)N(c2ccccc2)N(c2ccccc2)C1=O
inactive: Potency [1] | Potency [2] | Potency [3] | Potency [4]

NC1=NCC2c3ccccc3Cc3ccccc3N12 (stereo not given)
inactive: Potency [1] | Potency [2] | Potency [3] | Potency [4]

CC(C)=CCOc1ccc(/C=C/C(=O)c2ccc(OCC=C(C)C)cc2OCC(=O)O)cc1
inactive: Potency [1] | Potency [2] | Potency [3] | Potency [4]

CCCCNc1ccc(C(=O)OCCN(C)C)cc1
inactive: Potency [1] | Potency [2] | Potency [3] | Potency [4]

C=C(C)C(=O)OCC(O)CO (stereo not given)
inactive: Potency [1] | Potency [2] | Potency [3] | Potency [4]

C=Cc1c(C)c2cc3[nH]c(cc4nc(cc5nc(cc1[nH]2)C(C)=C5CCC(=O)O)C(CCC(=O)O)=C4C)c(C)c3C=C
inactive: Potency [1] | Potency [2] | Potency [3] | Potency [4]

Clc1ccc(C(Cn2ccnc2)OCc2c(Cl)cccc2Cl)c(Cl)c1 (stereo not given)
inactive: Potency [1] | Potency [2] | Potency [3] | Potency [4]

NC(N)=NC(=O)c1nc(Cl)c(N)nc1N
inactive: Potency [1] | Potency [2] | Potency [3] | Potency [4]

N[C@@H](Cc1ccc(O)cc1)C(=O)O
inactive: activity change, negative = inhibition [1] 4.89% [at 11.5 µM] | activity change, negative = reduced viability [2] 15.7% [at 11.5 µM] | activity change, negative = lower viability [3] 1.19% [at 11.5 µM] | activity change, negative = inhibition [4] 16.2% [at 11.5 µM]

Cc1ccc(CCn2c3c(c4cc(Cl)ccc42)CN(C)CC3)cn1
inactive: Potency [1] | Potency [2] | Potency [3] | Potency [4]

CCOC(=O)[C@H](CCc1ccccc1)N[C@H]1CCc2ccccc2N(CC(=O)O)C1=O
inactive: Potency [1] | Potency [2] | Potency [3] | Potency [4]

CC(=O)Oc1c(C)c(C)c2c(c1C)CC[C@@](C)(CCC[C@H](C)CCC[C@H](C)CCCC(C)C)O2
inactive: Potency [1] | Potency [2] | Potency [3] | Potency [4]

O=C(/C=C/c1ccccc1)NCCO
inactive: Potency [1] | Potency [2] | Potency [3] | Potency [4]

O=C(NC1CCN(CCc2c[nH]c3ccccc23)CC1)c1ccccc1
inactive: Potency [1] | Potency [2] | Potency [3] | Potency [4]

C=CCc1ccccc1OCC(O)CNC(C)C (stereo not given)
inactive: Potency [1] | Potency [2] | Potency [3] | Potency [4]

CCCCNc1cc(C(=O)O)cc(S(N)(=O)=O)c1Oc1ccccc1
inactive: Potency [1] | Potency [2] | Potency [3] | Potency [4]

CNC[C@H](O)c1ccc(O)c(O)c1
inactive: Potency [1] | Potency [2] | Potency [3] | Potency [4]

CCN(CC)C(=O)c1cccc(C)c1
inactive: Potency [1] | Potency [2] | Potency [3] | Potency [4]

CC(C)(C)c1ccc(C(O)CCCN2CCC(C(O)(c3ccccc3)c3ccccc3)CC2)cc1 (stereo not given)
inactive: Potency [1] | Potency [2] | Potency [3] | Potency [4]

O=C(c1ccc(F)cc1)C1CCN(CCn2c(=O)[nH]c3ccccc3c2=O)CC1
inactive: Potency [1] | Potency [2] | Potency [3] | Potency [4]

CCOC(CN1CCN(CC(C)C(=O)c2ccccc2)CC1)c1ccccc1 (stereo not given)
inactive: Potency [1] | Potency [2] | Potency [3] | Potency [4]

CCNC(=O)NCc1cccc(Cl)c1
inactive: Potency [1] | Potency [2] | Potency [3] | Potency [4]

C[C@H]1NCc2cc(-c3ccc4c(=O)c(C(=O)O)cn(C5CC5)c4c3OC(F)F)ccc21
inactive: Potency [1] | Potency [2] | Potency [3] | Potency [4]

CC(=O)CCC(=O)O
inactive: Potency [1] | Potency [2] | Potency [3] | Potency [4]

COc1cc(C(=O)OCCCN2CCCN(CCCOC(=O)c3cc(OC)c(OC)c(OC)c3)CC2)cc(OC)c1OC
inactive: Potency [1] | Potency [2] | Potency [3] | Potency [4]

CCn1cc(C(=O)O)c(=O)c2cc(F)c(N3CCNCC3)nc21
inactive: Potency [1] | Potency [2] | Potency [3] | Potency [4]

Oc1ccc(/C=C/c2cc(O)cc(O)c2)cc1
inactive: Potency [1] | Potency [2] | Potency [3] | Potency [4]

NC(CSCC(=O)O)C(=O)O (stereo not given)
inactive: Potency [1] | Potency [2] | Potency [3] | Potency [4]

CC1CC(OC(=O)C(O)c2ccccc2)CC(C)(C)N1C (stereo not given)
inactive: Potency [1] | Potency [2] | Potency [3] | Potency [4]

OCCN1CCN(CCCN2c3ccccc3C=Cc3ccccc32)CC1
inactive: Potency [1] | Potency [2] | Potency [3] | Potency [4]

O=C1Cc2cc(Cl)ccc2N1
inactive: Potency [1] | Potency [2] | Potency [3] | Potency [4]

CCN[C@H]1C[C@H](C)S(=O)(=O)c2sc(S(N)(=O)=O)cc21
inactive: Potency [1] | Potency [2] | Potency [3] | Potency [4]

CC(=O)O[C@]1(C(C)=O)CC[C@H]2[C@@H]3C=C(Cl)C4=CC(=O)CC[C@]4(C)[C@H]3CC[C@@]21C
inactive: Potency [1] | Potency [2] | Potency [3] | Potency [4]

CCCNC(C)(C)COC(=O)c1ccccc1
inactive: Potency [1] | Potency [2] | Potency [3] | Potency [4]

CCCCN(CCCC)CC(O)c1cc(Cl)cc2c1-c1ccc(Cl)cc1/C2=C/c1ccc(Cl)cc1 (stereo not given)
inactive: Potency [1] | Potency [2] | Potency [3] | Potency [4]

CCCCCCCCCCCCCCCCC(C(=O)O)C(O)(CC(=O)O)C(=O)O (stereo not given)
inactive: Potency [1] | Potency [2] | Potency [3] | Potency [4]

COc1cc2[nH]c(=O)[nH]c(=O)c2cc1OC
inactive: Potency [1] | Potency [2] | Potency [3] | Potency [4]

CCCN(CCC)C(=O)C(CCC(=O)OCCCN1CCN(CCOC(=O)Cc2c(C)n(C(=O)c3ccc(Cl)cc3)c3ccc(OC)cc23)CC1)NC(=O)c1ccccc1 (stereo not given)
inactive: Potency [1] | Potency [2] | Potency [3] | Potency [4]

COc1ccc2c(c1)c(CC(=O)OCC(=O)O)c(C)n2C(=O)c1ccc(Cl)cc1
inactive: Potency [1] | Potency [2] | Potency [3] | Potency [4]
